hcDAF12 agonist = H. contortus DAF-12 activation, primary screen | HEK293 hcDAF-12 lit1-tk-luc reporter, luminescence; 0% DMSO, 100% Δ7-dafachronic acid | activation, % at 6.8 µM | actives 1.4% (n = 370,000) | AID 652067;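 active = activation above the mean of all tested compounds plus 3 SD, cut at about 5.5% in these data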
DAX1 inh-1 = NR0B1 (DAX1) inhibition; actives 0.99% (n = 340,000); inhibition, % at 6.75 µM; AID 504766; P51843; HEK293 Gal4-DAX1 luciferase reporter, luminescence;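 active = inhibition above the mean over all tested compounds plus 3 SD, cut at about 4.2% in these data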;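 note: inhibition shows as a rise in luminescence from relieved DAX1 repression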
Target sequence (P51843 207-470 limits assumed): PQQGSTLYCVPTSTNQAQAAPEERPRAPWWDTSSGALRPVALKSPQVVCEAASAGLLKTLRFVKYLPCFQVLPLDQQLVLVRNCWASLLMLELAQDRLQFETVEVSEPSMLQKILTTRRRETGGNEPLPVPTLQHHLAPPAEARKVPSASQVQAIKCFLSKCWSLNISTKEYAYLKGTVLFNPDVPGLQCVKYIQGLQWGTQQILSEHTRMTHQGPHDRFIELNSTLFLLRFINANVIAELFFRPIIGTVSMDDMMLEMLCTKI
DAX1 inh-2 = blocks DAX1 repression of SF-1 activated StAR promoter; actives 1.1% (n = 370,000); HEK293T StAR-luciferase reporter, SF-1/DAX-1 repression relief; AID 652010; inhibition, % at 6.8 µM;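 active = inhibition above the mean over all tested compounds plus 3 SD, cut at about 3.6% in these data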;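 note: higher inhibition means more luminescence from relief of DAX-1 repression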
hgDAF12 agonist = hgDAF-12 agonism, primary luciferase screen | HEK293 GAL4-hgDAF12 UAS-luciferase reporter, agonist luminescence; normalized to butyrate control | activation, % at 6.8 µM | actives 1.8% (n = 370,000) | AID 687014;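 active = activation above a cutoff set at the mean of all screened compounds plus 3 SD, cut at about 10% in these data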
ssDAF-12 act = S. stercoralis DAF-12 activation, primary screen. HEK293 ssDAF-12/GRIP1 lit1-tk-luc reporter, luminescence; % of 3 µM dafachronic acid response. actives 1% (n = 370,000). activation, % at 6.8 µM;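 active = activation above the mean over all tested compounds plus 3 SD, cut at about 0.9% in these data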
hgDAF12 ag = confirmation of H. glycines DAF-12 agonists. shares compounds with hgDAF12 agonist. HEK293 GAL4-hgDAF12 luciferase reporter, agonist mode; percent of butyrate response. activation, % at 6.8 µM. actives 80% (n = 3,300). AID 743050;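 active = mean activation over triplicate wells above the hit cutoff derived from the earlier primary screen, cut at about 11% in these data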
LXRb DAF12 ctr = activates human LXR-beta, counter-screen for DAF-12 agonists; shares compounds with hgDAF12 agonist; HEK293 Gal4-LXR luciferase reporter, 24 h; activation, % at 6.8 µM; 3,300 tested, under 10 active;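 active = mean activation of the triplicate above a set limit carried over from the primary screen, none filed active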
Target sequence (P55055 whole entry, looked up, the tested form may be a part): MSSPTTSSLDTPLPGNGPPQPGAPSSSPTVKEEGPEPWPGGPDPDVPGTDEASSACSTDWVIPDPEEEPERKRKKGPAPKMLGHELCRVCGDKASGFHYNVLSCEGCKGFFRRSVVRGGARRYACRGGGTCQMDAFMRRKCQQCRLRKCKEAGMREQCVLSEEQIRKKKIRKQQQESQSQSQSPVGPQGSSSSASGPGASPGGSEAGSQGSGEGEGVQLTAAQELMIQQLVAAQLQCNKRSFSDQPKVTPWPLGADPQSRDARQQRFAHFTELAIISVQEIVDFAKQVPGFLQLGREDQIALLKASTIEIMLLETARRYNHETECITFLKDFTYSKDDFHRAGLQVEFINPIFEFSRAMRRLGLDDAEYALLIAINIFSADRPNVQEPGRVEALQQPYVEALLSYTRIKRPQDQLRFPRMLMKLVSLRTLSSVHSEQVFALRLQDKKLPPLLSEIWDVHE
Each line names hits and unclear results; the compound was inactive in the other large screens (follow-up assays come after a bar, where shown). A selection: hits, their analogues and other compounds. The true share with any hit is near 4.1%.

C[C@H](O)[C@@H]1CN2CCc3c([nH]c4c(-c5ccc6c(c5)OCO6)cccc34)[C@@H]2C[C@@H]1N(C)C(=O)c1ccccc1F	none (no result: DAX1 inh-1)
Cc1ccc(NC(=O)c2ccc3c(c2)OCCO3)cc1	none
CCc1ccc(NC(=O)N2CCC(c3ccccc3)C2)cc1 (stereo unspecified)	DAX1 inh-2 3.7, hgDAF12 agonist 18 | hgDAF12 ag 14 | LXRb DAF12 ctr inactive
N#Cc1ccc(NC(=O)CSc2n[nH]c(=O)n2C2CC2)cc1	none
CCc1nc2ccc(C(=O)Nc3cc(-c4ccccc4)ccc3OC)cn2c1N(C)C(=O)c1cccc(OC)c1	none (no result: DAX1 inh-1)
Cc1ccccc1N(CC(=O)N/N=C/c1ccc(Cl)cc1)C(=O)c1ccccc1	none
Oc1ccc(C[C@H]2CN([C@@H](Cc3ccccc3)CN3CCCC3CN3C(=S)NC[C@@H]3Cc3ccccc3)C(=S)N2CC2CCCCC2)cc1 (stereo partly specified)	none (no result: DAX1 inh-1)
COc1cccc(C(=O)Nc2cccc(C(C)=O)c2)c1	none
O=C(Nc1ccc(Br)cn1)c1ccc(Cl)s1	hgDAF12 agonist 14.8 | hgDAF12 ag 14.0 | LXRb DAF12 ctr inactive
COc1ccc(N/C=C/C(=O)c2ccc(Cl)cc2)cc1	hgDAF12 agonist 13.3 | hgDAF12 ag 15.5 | LXRb DAF12 ctr inactive
O=C(NCCN1CCC(Cc2ccccc2)CC1)C1CCCN(S(=O)(=O)c2ccccc2[N+](=O)[O-])C1 (stereo unspecified)	none (no result: DAX1 inh-1)
Cc1ccc(-c2csc(N/N=C/c3ccco3)n2)cc1	none
CC12CCC(C(=O)N3CCOCC3)([C@H](Br)C1=O)C2(C)C (stereo partly specified)	none (no result: DAX1 inh-1)
O/N=C/c1cccnc1Sc1ccccc1	none
Nc1ncc(Br)cc1N=Cc1ccccc1	hcDAF12 agonist 6.0, hgDAF12 agonist 18 | hgDAF12 ag inactive | LXRb DAF12 ctr inactive
O=C(Nc1ccc2nc(-c3ccccn3)c(-c3ccccn3)nc2c1)N1CCOCC1	hgDAF12 agonist 14.8 | hgDAF12 ag inactive | LXRb DAF12 ctr inactive
O=C(c1ccco1)N1CCc2ccccc21	hgDAF12 agonist 14 | hgDAF12 ag inactive | LXRb DAF12 ctr inactive
CCOC(=O)C1CCCN(C(=O)/C=C/c2ccccc2)CC1 (stereo unspecified)	none (no result: DAX1 inh-1)
COc1cc(C=O)ccc1OCc1cccc(Br)c1	hgDAF12 agonist 14 | hgDAF12 ag inactive | LXRb DAF12 ctr inactive
CN1CCN(c2ccc(NC(=O)c3ccc(-c4ccccc4F)o3)cc2)CC1	DAX1 inh-2 4.4, hgDAF12 agonist 24.0, ssDAF-12 act 1.4 | hgDAF12 ag 17.3 | LXRb DAF12 ctr inactive
CC1(C)CC(=O)C(c2c[nH]c3ccccc23)C(=O)C1	none
C=CCn1c(SCC(=O)Nc2ccc(Br)cc2)nc(O)cc1=O	none
O=C(Nc1ncc([N+](=O)[O-])s1)c1cccc([N+](=O)[O-])c1	hcDAF12 agonist 5.9, DAX1 inh-1 4.6, hgDAF12 agonist 14 | hgDAF12 ag inactive | LXRb DAF12 ctr inactive
Cc1ccnc(NC(=O)Nc2ccc(F)cc2)c1	hgDAF12 agonist 14 | hgDAF12 ag 19 | LXRb DAF12 ctr inactive
Cc1cc(C)c2c(CN(C)Cc3ccccc3)cc(=O)oc2c1	hgDAF12 agonist 13.5 (no result: DAX1 inh-1) | hgDAF12 ag inactive | LXRb DAF12 ctr inactive
CCOC(=O)C1CCN(C(=O)c2ccc(C)o2)CC1	none
O=C(/C=C/c1ccccc1)Nc1ccc(Cl)cn1	hgDAF12 agonist 14.3 | hgDAF12 ag 20.4 | LXRb DAF12 ctr inactive
Cc1ccc(NC(=O)c2ccccc2)cc1	hgDAF12 agonist 14 | hgDAF12 ag 17 | LXRb DAF12 ctr inactive
COCCC1CCCCN1C(=O)c1ccc2nc(Cc3ccccc3F)oc2c1 (stereo unspecified)	hcDAF12 agonist 5.6, DAX1 inh-2 3.9, hgDAF12 agonist 13.6 | hgDAF12 ag 12.4 | LXRb DAF12 ctr inactive
Cn1ccc(NC(=O)c2ccc(Cl)cc2)n1	none
COCCn1c(C)cc(C2=NNC(=Nc3ccccc3F)SC2)c1C	none
COC(=O)[C@]12C[C@H](CC(=O)N3CCOCC3)C(=O)N(CCC3=CCCCC3)C1=C[C@H](COCc1ccccc1)O[C@@H]2C	none (no result: DAX1 inh-1)
Cc1cccc(NC(=O)CN2C(=O)N/C(=C/c3cc(C)n(-c4ccncc4)c3C)C2=O)c1	none
COc1ccccc1/C=C/C=N/Nc1cccc(C(=O)O)c1	hgDAF12 agonist 15.2, ssDAF-12 act 1.6 | hgDAF12 ag 22.2 | LXRb DAF12 ctr inactive
O=c1oc2cc(O)ccc2c2ccccc12	none
CC(=O)Oc1ccccc1/C=C/c1ccc2ccccc2[n+]1C	hcDAF12 agonist 6.0, hgDAF12 agonist 13, ssDAF-12 act 1.9 | hgDAF12 ag 11 | LXRb DAF12 ctr inactive
CC(=O)c1ccccc1NC(=O)COC(=O)c1cc2ccccc2[nH]1	none
COc1cccc(NC(=O)Cn2c(=O)oc3ccccc32)c1	none
CC(/C=N/NC(=O)c1ccccn1)=C\c1ccco1	hgDAF12 agonist 13.7, ssDAF-12 act 1.2 (no result: DAX1 inh-1) | hgDAF12 ag 11.1 | LXRb DAF12 ctr inactive
Cc1ccccc1NC(=O)[C@@H]1CC(=O)O[C@@H]1c1ccccc1	none (no result: DAX1 inh-1)
COc1ccccc1C(=O)N/C(=N/c1nc(C)cc(C)n1)Nc1ccccc1	hgDAF12 agonist 14 | hgDAF12 ag inactive | LXRb DAF12 ctr inactive
Cc1nn(Cc2ccccc2Cl)c(Cl)c1C(=O)NCCc1ccccc1	DAX1 inh-2 4.0, hgDAF12 agonist 16.9 | hgDAF12 ag 15.1 | LXRb DAF12 ctr inactive
Cc1cc(NC(=O)CSc2nc(C(C)C)nc3ccccc23)no1	none
CCOc1ccc2nc(NC(=O)Nc3ccccc3)sc2c1	DAX1 inh-1 4.5, hgDAF12 agonist 14.8 | hgDAF12 ag 16.1 | LXRb DAF12 ctr inactive
Cc1ccc(C(=O)Nc2nnc(-c3ccco3)o2)cc1C	hgDAF12 agonist 14, ssDAF-12 act 1.1 | hgDAF12 ag inactive | LXRb DAF12 ctr inactive
CC(=O)Oc1ccc(-c2csc(Nc3ccccn3)n2)cc1	DAX1 inh-2 3.9, hgDAF12 agonist 16 | hgDAF12 ag 14 | LXRb DAF12 ctr inactive
COC(=O)c1scc(C)c1N/N=C(\C)c1cc(F)c(Cl)cc1F	none
c1nc(NCC2CC2)c2cc(-c3ccc4c(c3)OCO4)ccc2n1	none (no result: DAX1 inh-1, DAX1 inh-2)
CCN1C[C@@H]2[C@@H]3C(=O)N(C)C(=O)[C@@H]3[C@](CC)(C1=O)N2C(=O)c1ccccc1	none
COc1cccc(C(=O)Nc2ccc3c(c2)OCO3)c1OC	hcDAF12 agonist 5.8, hgDAF12 agonist 13.9 | hgDAF12 ag 14.2 | LXRb DAF12 ctr inactive
O=C(Nc1ccc(Br)cn1)c1ccc(Br)s1	hcDAF12 agonist 6.2, hgDAF12 agonist 19.6 | hgDAF12 ag 19.9 | LXRb DAF12 ctr inactive
CCN(CC)S(=O)(=O)c1cc(C(=O)OCC(=O)Nc2ccc(-c3nc4ccc(C)cc4s3)cc2)ccc1F	hgDAF12 agonist 16.2, ssDAF-12 act 1.2 | hgDAF12 ag 18.9 | LXRb DAF12 ctr inactive
CCCCC(=O)N1CCN(C(=O)c2ccc3c(c2)nc(C)n3C2CCCC2)CC1	none (no result: DAX1 inh-1)

High-throughput results: PubChem BioAssay, The Scripps Research Institute Molecular Screening Center
